NPC1 promoter act – activates the NPC1 promoter. 320,000 tested, 2.4% active. Huh7 NPC1 promoter luciferase reporter, 24 h. Potency, µM (titrated, usually from 9.22 µM), for the others: at the top dose activation, usual class: activators; also: % of control where 0% means no effect; nearly all actives have a fitted effect of over 60% in size
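In 1536-well qHTS, Huh7 cells harboring an NPC1 promoter–luciferase construct received compound for 24 h; activation was quantified by luminescence following luciferase reagent addition.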
FLuc counter – firefly luciferase modulation, counter-screen for miR-21 project; P08659; purified FLuc, Km substrates, luminescence inhibition; Potency, µM (highest dose often 57.5 µM), for inactives: top-dose activity change, negative = inhibition, most hits filed as inhibitors; 360,000 tested, 6.9% active;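 also: plate controls were vehicle for no effect and reference inhibitor for full effect; nearly all actives have a fitted effect of over 55% in size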
Target sequence (P08659 whole entry, looked up): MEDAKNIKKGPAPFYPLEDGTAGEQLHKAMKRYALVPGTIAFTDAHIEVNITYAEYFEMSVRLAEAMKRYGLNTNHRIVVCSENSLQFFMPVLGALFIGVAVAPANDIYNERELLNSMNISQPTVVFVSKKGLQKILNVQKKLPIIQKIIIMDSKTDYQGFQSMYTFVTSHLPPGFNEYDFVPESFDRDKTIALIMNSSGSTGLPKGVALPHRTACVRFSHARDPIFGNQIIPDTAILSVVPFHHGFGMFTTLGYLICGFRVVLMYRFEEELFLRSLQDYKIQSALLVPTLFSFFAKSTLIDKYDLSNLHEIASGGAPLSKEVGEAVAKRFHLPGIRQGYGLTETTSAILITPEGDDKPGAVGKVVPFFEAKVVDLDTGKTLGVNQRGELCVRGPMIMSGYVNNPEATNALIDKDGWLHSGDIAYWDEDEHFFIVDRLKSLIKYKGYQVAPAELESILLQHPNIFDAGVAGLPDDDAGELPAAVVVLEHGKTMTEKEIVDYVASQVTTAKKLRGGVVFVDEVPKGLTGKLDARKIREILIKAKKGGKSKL
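Purified P. pyralis luciferase, 10 nM final, with Km-level 10 uM D-luciferin and 10 uM ATP in 50 mM Tris acetate pH 7.5, 10 mM Mg acetate, 0.01% Tween-20, 0.05% BSA; 6-point qHTS titration about 60 µM downward; luminescence read.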
SMN2 splice enh – increases expression of the SMN2 splice variant; HEK293 SMN2-luciferase splicing reporter, luminescence, 30-36 h; 210,000 tested, 2.8% active; Potency, µM (doses to about 46.1 µM), without a hit: at the top dose activity change, positive = activation, hits mostly activators; AID 1458; also: % of control where 0% means no effect; nearly all actives have a fitted effect of over 55% in size
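HEK293 cells carry an SMN2 minigene-luciferase reporter in which exon 7 inclusion puts luciferase in frame. Cells were seeded at 2000 cells/well, attached for 10-12 hours, then exposed to compounds for 30-36 hours at 37C before ONE-Glo luminescence.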
ELG1 DNA repair – blocks ELG1-dependent DNA repair in HEK293T cells; HEK293T ELG1-luciferase reporter, luminescence, 16 h; DNA damage induced by 5-fluorouridine; Potency, µM (highest dose often 46.1 µM), for the others: at the top dose activity change, negative = inhibition, most hits filed as inhibitors; 330,000 tested, 2.3% active; AID 504467; also: % is scaled to controls: 0 for no effect and ±100 for the full control effect; nearly all actives have a fitted effect of over 55% in size
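5-Fluorouridine DNA damage + compound/DMSO, 2,000 cells/well, 16 h, 37 °C/5% CO2. ONE-Glo, 30 min RT, luminescence. Readout = decrease in reporter signal.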
Rab9 prom act – activators of Rab9 promoter | Huh7 Rab9 promoter-luciferase reporter, luminescence, 24 h | Potency, µM (highest dose often 9.22 µM), without a hit: at the highest dose activation, negative = inhibition, most hits filed as activators | 320,000 tested, 2.8% active; also: % of control where 0% means no effect; nearly all actives have a fitted effect of over 60% in size
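Stable Rab9-luc Huh7, 1500 cells/well, 2 h settle; cmpd in DMSO, 24 h, 37 °C/5% CO2; luciferase reagent 10 min RT; luminescence.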
ELG1 genotoxic – inducers of genotoxicity in HEK293T ELG1-luciferase cells; HEK293T ELG1-luciferase reporter, luminescence, 16 h; 330,000 tested, 1.3% active; AID 504466; Potency, µM (series often up to 46 µM), inactives show top-dose activity change, positive = activation, hits mostly activators; also: % of control where 0% means no effect; nearly all actives have a fitted effect of over 60% in size
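Cells (2,000/well) expressing the ELG1-luciferase fusion are dosed by pin tool and kept 16 hr at 37 °C, 5% CO2. Signal comes from ONE-Glo luciferase reagent after 30 min at room temperature.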
* hit, by the source's call; [ ] = dose if it differs, or a comment. A selection: hits, their analogues and other compounds. The true share with any hit is near 9.2%. Calls follow the shape of the dose curve; as a rule, active = well fitted curve in the direction sought with a large enough effect; inconclusive = small, poorly fitted or top-dose-only effect, or another doubt; inactive = no such curve, though single readings can be large; an effect the other way counts as inactive or inconclusive. Potency is read from the fitted curve at half-maximal effect.

For COc1cccc(N(C(=O)c2nc3nccc(C)n3n2)c2nc3ccccc3s2)c1 the results were NPC1 promoter act inconclusive, FLuc counter 10.7µM*, SMN2 splice enh 10µM*, ELG1 DNA repair inconclusive, Rab9 prom act 2µM* and ELG1 genotoxic inconclusive.
For CC(=O)Nc1ccc(N2CCCCC2)cc1 the results were NPC1 promoter act 13.3%, FLuc counter -14.0%, SMN2 splice enh -10.2%, ELG1 DNA repair 12.0%, Rab9 prom act 10.4% and ELG1 genotoxic 7.4%.
For C=CCSc1nnc2c(n1)[nH]c1c(C)cccc12 the results were NPC1 promoter act 3.55µM*, FLuc counter 9.53µM*, SMN2 splice enh -19.2%, ELG1 DNA repair inconclusive, Rab9 prom act inconclusive and ELG1 genotoxic inconclusive.
Screening Cc1nnsc1-c1onc(C)c1C(=O)Nc1cc(Cl)cc(Cl)c1 returned NPC1 promoter act -2.5%, FLuc counter -0.2%, ELG1 DNA repair 16.4µM*, Rab9 prom act -4.3% and ELG1 genotoxic -18.9%.
CN(C)S(=O)(=O)c1ccc2c(c1)N(CC(=O)N1CCN(c3cccc(Cl)c3)CC1)CCS2 was read as FLuc counter 6.8%.
For NS(=O)(=O)c1ccc(N/C=C\C(=O)c2ccc(F)cc2)cc1 the results were NPC1 promoter act 3.98µM*, FLuc counter 15.1µM*, SMN2 splice enh 12.6µM*, ELG1 DNA repair inconclusive, Rab9 prom act 3.55µM* and ELG1 genotoxic inconclusive.
Screening O=C(NCc1ccco1)c1c2c(nc3ccccc13)CCC2 returned NPC1 promoter act -3.8%, FLuc counter -17.7%, SMN2 splice enh -12.2%, ELG1 DNA repair -5.2%, Rab9 prom act -5.2% and ELG1 genotoxic 0.6%.
Screening O=c1c2cc(Br)ccc2nc(-c2ccc(Cl)cc2)n1O returned NPC1 promoter act -1.1%, FLuc counter 0.1%, ELG1 DNA repair inconclusive, Rab9 prom act 0.8%[1.84 µM] and ELG1 genotoxic -11.1%.
Screening COC(=O)c1ccccc1NC(=O)CCc1c(C)nc2c(c(C)nn2-c2ccccc2)c1C returned FLuc counter -0.9% and SMN2 splice enh 2.8%.
CCN1C(=O)C2(C(C#N)=C(N)Oc3n[nH]c(-c4ccc(Cl)cc4)c32)c2ccccc21 (centres undefined) was read as NPC1 promoter act -1.6%, FLuc counter -0.9%, SMN2 splice enh 10.3%, ELG1 DNA repair -0.1%, Rab9 prom act -8.5% and ELG1 genotoxic -0.5%.
Screening COc1ccccc1Oc1ccc2c(c1)C(=O)N(CC1CCCO1)C2=O (centres undefined) returned NPC1 promoter act 7.8%, FLuc counter 19µM*, ELG1 DNA repair -3.5%, Rab9 prom act 27.7% and ELG1 genotoxic -2.1%.
Cc1nc(-c2cccc(NC(=O)c3ccc(-n4nccc4C)cc3)c2)cs1 was read as NPC1 promoter act 12.2%, FLuc counter 4.78µM*, ELG1 DNA repair inconclusive, Rab9 prom act 10.0% and ELG1 genotoxic -7.6%.
`Cc1cccc2c1NC(=O)/C2=C\C(=O)c1cccs1` gave NPC1 promoter act 0.1%, FLuc counter 4.78µM*, SMN2 splice enh -32.9%, ELG1 DNA repair 20.2%, Rab9 prom act 0.2% and ELG1 genotoxic 7.9%.
For CC(C)(C)c1ccc(/C=N/OCC(=O)NCc2ccc(F)cc2)cc1 the results were NPC1 promoter act -0.9%, FLuc counter 30.1µM*, SMN2 splice enh -11.6%, ELG1 DNA repair inconclusive, Rab9 prom act 0.3% and ELG1 genotoxic -3.1%.
For CCn1c(=O)c2cc(C(=O)NCCCN3CCN(c4ccc(F)cc4)CC3)sc2c2ccccc21 the results were FLuc counter -13.6% and SMN2 splice enh -6.4%.
For COc1ccc(C(C[N+](=O)[O-])C2(c3ccc(OC)c(OC)c3)C(=O)c3ccccc3C2=O)cc1 (centres undefined) the results were NPC1 promoter act 28.4%, FLuc counter 6.01µM*, SMN2 splice enh 25.1µM*, ELG1 DNA repair inconclusive, Rab9 prom act inconclusive and ELG1 genotoxic -13.4%.
For CCCCn1c(/N=C/c2c[nH]c3ccccc23)nc2ccccc21 the results were NPC1 promoter act 1.6%, FLuc counter 9.53µM*, SMN2 splice enh -25.3%, ELG1 DNA repair -15.1%, Rab9 prom act -1.2% and ELG1 genotoxic -1.3%.
For CCOC(=O)C1=C(CS(=O)(=O)c2ccc(C(C)(C)C)cc2)NC(=O)NC1c1cccc(OC)c1 (centres undefined) the results were FLuc counter 4.1% and SMN2 splice enh -19.3%.
COc1ccc(-n2ncc(C(=O)N3CCN(c4ccc(F)cc4)CC3)c2C)cc1 was read as NPC1 promoter act -0.7%, FLuc counter -4.3%, ELG1 DNA repair 20.6µM*, Rab9 prom act -13.6% and ELG1 genotoxic -6.8%.
For O=C(OC1Cc2c(O)cc(O)cc2OC1c1cc(O)c(O)c(O)c1-c1c(C2Oc3cc(O)cc(O)c3CC2O)cc(O)c(O)c1O)c1cc(O)c(O)c(O)c1 (centres undefined) the results were SMN2 splice enh 5.2%.
O=C(CN1CCN(S(=O)(=O)c2ccccc2F)CC1)Nc1ccccc1C(=O)c1ccccc1 was read as NPC1 promoter act -4.8%, FLuc counter -0.6%, SMN2 splice enh -9.5%, ELG1 DNA repair 11.6µM*, Rab9 prom act -4.0% and ELG1 genotoxic -9.2%.
Screening COc1ccc(Oc2ncc3ncc(=O)n(Cc4cccc(OC)c4)c3n2)cc1 returned SMN2 splice enh -17.4%.
Cc1cc(C(=O)COC(=O)c2csc3c2CCCC3)c(C)n1C was read as NPC1 promoter act 15.3%, FLuc counter 12µM*, SMN2 splice enh -20.3%, ELG1 DNA repair inconclusive, Rab9 prom act 10.4% and ELG1 genotoxic 11.7%.
For CCC(NC(=O)c1cc(COc2cncc(Cl)c2)on1)c1ccncc1 (centres undefined) the results were NPC1 promoter act 0.6%, FLuc counter 0.9%, ELG1 DNA repair -10.8%, Rab9 prom act -4.4% and ELG1 genotoxic -9.9%.
CN(CC(=O)Nc1cccc(F)c1)C(=O)c1ccc(OCc2cn3ccccc3n2)cc1 was read as ELG1 DNA repair inconclusive and ELG1 genotoxic 5.4%.
Brc1cccc(-c2nc(-c3ccncc3)no2)c1 was read as NPC1 promoter act 3.16µM*, FLuc counter 7.57µM*, SMN2 splice enh 27.2%, ELG1 DNA repair inconclusive, Rab9 prom act 5.01µM* and ELG1 genotoxic inconclusive.
For Cc1ccc(Cl)cc1N1CCN(C(=O)C2CCN(c3nnc(-n4cccc4)s3)CC2)CC1 the results were NPC1 promoter act -18.5%, FLuc counter 1.3%, SMN2 splice enh -84.5%, ELG1 DNA repair 8.2µM*, Rab9 prom act -25.2% and ELG1 genotoxic inconclusive.
Screening COc1cc(NC(=O)c2cc3nc(-c4ccccc4)cc(-c4ccccc4)n3n2)cc(OC)c1OC returned NPC1 promoter act -0.6%, FLuc counter 4.0%, SMN2 splice enh -2.3%, ELG1 DNA repair 10µM*, Rab9 prom act -0.7% and ELG1 genotoxic -5.6%.
